# Results published in PubChem BioAssay (NCATS).
# Results filed as inconclusive are left out. Entries that show only a call come without a potency. Activity calls are given as the source filed them. Unless noted, calls come from the whole dose curve.
# What was measured:
# [1] = Primary qHTS for inhibitors of SARS-S pseudo-typed particle cell entry (AID 1479145); details: outcome: dose series up to 57.1 µM unless noted; note: nearly all actives have a fitted effect of over 45% in size; note: potency is the fitted concentration of half-maximal effect
# [2] = Primary qHTS for Huh7 cytotoxicity: counterscreen for inhibitors of MERS-S pseudotyped particle cell entry (AID 1479147); details: outcome: dose series up to 57.1 µM unless noted; note: potency is the fitted concentration of half-maximal effect
# [3] = Primary qHTS for inhibitors of MERS-S pseudo-typed particle cell entry (AID 1479149); details: outcome: dose series up to 57.1 µM unless noted; note: nearly all actives have a fitted effect of over 60% in size; note: potency is the fitted concentration of half-maximal effect
# [4] = Primary qHTS for Vero E6 cytotoxicity: counterscreen for inhibitors of SARS-S pseudo-typed particle cell entry (AID 1479150); details: outcome: dose series up to 57.1 µM unless noted
# [5] = target: Cytochrome P450 2D6 (Homo sapiens) (UniProt P10635); experiment: Cytochrome P450 family 2 subfamily D member 6 (CYP2D6) small molecule antagonists: luciferase biochemical (cell-free) qHTS assay (AID 1645840; active = well fitted curve in the direction sought with a large enough effect in the repeat runs; an effect the other way counts as inactive or inconclusive; note: nearly all actives have a fitted effect of over 55% in size)
# Chain of Cytochrome P450 2D6 (Homo sapiens) (P10635 whole entry, looked up): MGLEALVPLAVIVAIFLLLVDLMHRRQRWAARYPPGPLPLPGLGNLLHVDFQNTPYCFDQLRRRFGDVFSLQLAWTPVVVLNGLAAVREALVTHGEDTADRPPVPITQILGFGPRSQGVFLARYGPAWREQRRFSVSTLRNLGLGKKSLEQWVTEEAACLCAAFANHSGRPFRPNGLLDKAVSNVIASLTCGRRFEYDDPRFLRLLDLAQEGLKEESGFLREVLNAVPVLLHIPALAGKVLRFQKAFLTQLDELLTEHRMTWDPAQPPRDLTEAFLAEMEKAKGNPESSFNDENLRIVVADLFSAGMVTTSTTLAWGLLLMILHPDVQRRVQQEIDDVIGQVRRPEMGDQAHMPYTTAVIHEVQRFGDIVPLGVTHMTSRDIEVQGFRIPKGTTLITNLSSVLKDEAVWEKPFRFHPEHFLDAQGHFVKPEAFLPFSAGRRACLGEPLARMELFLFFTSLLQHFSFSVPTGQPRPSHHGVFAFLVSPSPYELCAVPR
# Outline: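 P450-Glo CYP2D6 system: proluciferin substrate converted by enzyme to luciferin, read by luminescence proportional to activity. Enzyme-substrate mix with compound 10 min at room temperature, then NADPH regeneration 1 h before detection reagent.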
# [6] = target: Cytochrome P450 2C9 (Homo sapiens) (UniProt P11712); experiment: Cytochrome P450 family 2 subfamily C member 9 (CYP2C9) small molecule antagonists: luciferase biochemical (cell-free) qHTS assay (AID 1645842; active = well fitted curve in the direction sought with a large enough effect in the repeat runs; an effect the other way counts as inactive or inconclusive; note: potency is the fitted concentration of half-maximal effect; nearly all actives have a fitted effect of over 55% in size)
# Chain of Cytochrome P450 2C9 (Homo sapiens) (P11712 whole entry, looked up): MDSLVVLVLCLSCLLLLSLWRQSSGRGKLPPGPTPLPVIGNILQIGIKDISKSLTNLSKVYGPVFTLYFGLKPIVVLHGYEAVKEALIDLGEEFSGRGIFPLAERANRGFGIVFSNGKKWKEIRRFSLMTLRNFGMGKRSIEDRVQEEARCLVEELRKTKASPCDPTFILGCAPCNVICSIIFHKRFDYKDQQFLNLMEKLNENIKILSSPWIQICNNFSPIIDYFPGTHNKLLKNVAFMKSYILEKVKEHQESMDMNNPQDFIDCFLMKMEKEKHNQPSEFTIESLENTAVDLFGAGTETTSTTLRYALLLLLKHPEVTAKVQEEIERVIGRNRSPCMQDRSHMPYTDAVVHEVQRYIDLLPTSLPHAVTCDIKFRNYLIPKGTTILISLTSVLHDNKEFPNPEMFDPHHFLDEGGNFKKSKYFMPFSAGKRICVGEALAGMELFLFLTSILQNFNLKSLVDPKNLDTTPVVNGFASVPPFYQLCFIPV
# Outline: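 P450-Glo CYP2C9 system: proluciferin substrate with enzyme in mix containing 0.4% BSA, 10 min at room temperature, then NADPH regeneration solution added and incubated 1 h at 37C. Detection reagent stopped reaction; luminescence read after 20 min as RLU.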
# [7] = Cytotoxicity counterscreen for inhibitors of SARS-CoV-2 cell entry (AID 1645845); details: outcome: dose series up to 57.1 µM unless noted; note: nearly all actives have a fitted effect of over 50% in size
# Outline: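 After a 15 min room-temperature ATPLite 1step step, luminescence reflected ATP remaining in HEK293-ACE2 cells exposed to compound for 1 h plus 48 h at 37 C, with percent activity set by cell and no-cell controls.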
# [8] = Primary qHTS to identify inhibitors of SARS-CoV-2 cell entry (AID 1645846); details: SARS-CoV-2 pseudovirus cell entry assay, luminescence; note: nearly all actives have a fitted effect of over 45% in size; note: potency is the fitted concentration of half-maximal effect
# Outline: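 HEK293-ACE2 (Expi293F, stable hACE2), 1500 cells/well, o/n 37C; cpd 23 nL pin, 1 h; MLV-PP w/ SARS-CoV-2-S (Wuhan-Hu-1, Δ19 C-term); 48 h 37C; Bright-Glo luminescence; normalized vs S-PP and bald PP.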
# [9] = Confirmatory qHTS to identify inhibitors of SARS-CoV-2 cell entry (AID 1645844); note: nearly all actives have a fitted effect of over 45% in size; note: potency is the fitted concentration of half-maximal effect
# Outline: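 Using stable human ACE2 Expi293F cells, compounds preincubated 1 hr before spike pseudoparticle infection; luciferase signal after 48 hr at 37C, 5% CO2, normalised to spike PP and no-fusion-protein PP wells.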
# [10] = VSVG counterscreen qHTS to identify inhibitors of SARS-CoV-2 cell entry (AID 1645847); note: potency is the fitted concentration of half-maximal effect; nearly all actives have a fitted effect of over 65% in size
# Outline: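 Expi293F/hACE2 cells, overnight plating; cpd 1 h, 37C/5% CO2; + VSV-G PP (MLV pseudotyping), 48 h; supernatant removed, Bright-Glo luciferase read. Norm: VSV-G PP and bald PP wells.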
# [11] = target: Glutathione peroxidase 1 (Homo sapiens) (UniProt P07203); experiment: Primary qHTS Assay for Inhibitors of Recombinant Selenoprotein Glutathione Peroxidase 1 (GPX1) (AID 1845191; active = well fitted curve in the direction sought with a large enough effect; an effect the other way counts as inactive or inconclusive; note: nearly all actives have a fitted effect of over 65% in size)
# Chain of Glutathione peroxidase 1 (Homo sapiens) (P07203 whole entry, looked up): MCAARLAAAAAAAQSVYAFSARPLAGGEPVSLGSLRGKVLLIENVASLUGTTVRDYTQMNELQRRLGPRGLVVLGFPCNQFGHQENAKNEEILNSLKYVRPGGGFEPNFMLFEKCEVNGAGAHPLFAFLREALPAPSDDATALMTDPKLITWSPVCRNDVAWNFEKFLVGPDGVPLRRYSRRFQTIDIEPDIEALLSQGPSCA
# Outline: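 GPX1 10 nM, GR 100 nM, GSH 1 mM, NADPH 0.5 mM, CHP 0.5 mM (final). 30-min cpd preincubation, RT. Ex340/Em450 read t=0, t=15 min.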
# [12] = target: Phospholipid hydroperoxide glutathione peroxidase GPX4 (Homo sapiens) (UniProt P36969); experiment: Primary qHTS Assay for Inhibitors of Recombinant Selenoprotein Glutathione Peroxidase 4 (GPX4) (AID 1845192; active = well fitted curve in the direction sought with a large enough effect; an effect the other way counts as inactive or inconclusive; note: nearly all actives have a fitted effect of over 65% in size)
# Chain of Phospholipid hydroperoxide glutathione peroxidase GPX4 (Homo sapiens) (P36969 whole entry, looked up): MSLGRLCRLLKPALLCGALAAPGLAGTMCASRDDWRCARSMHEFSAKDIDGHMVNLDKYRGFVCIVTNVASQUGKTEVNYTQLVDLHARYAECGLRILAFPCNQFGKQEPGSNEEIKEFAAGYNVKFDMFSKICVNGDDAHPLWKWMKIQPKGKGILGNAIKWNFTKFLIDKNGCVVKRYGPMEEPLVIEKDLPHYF
# Outline: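 qHTS, GR-coupled: GPX4 200 nM + cpd 30 min RT → GSH 1 mM, NADPH 0.5 mM, GR 100 nM → CHP 0.5 mM start; fluor 340/450 at t0 and t15 min; no-enzyme wells as control.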
# [13] = Confirmatory qHTS for VERO E6 Cytotoxicity Assay: Counterscreen for SARS-CoV-2 CPE Assay (AID 1508605); note: nearly all actives have a fitted effect of over 60% in size
# [14] = activity change, negative = inhibition: at 57.1 µM (top of the series) unless noted, outcome: at 57.1 µM (top of the series) unless noted
compound,measurement,setting,value
C[C@]12C[C@@H]3S[C@H]3C[C@@H]1CC[C@H]1[C@H]3CC[C@@H](O)[C@@]3(C)CC[C@@H]12,Potency,[1],inactive
same,Potency,[2],inactive
same,Potency,[3],inactive
same,Potency,[4],inactive
same,Potency,[5],inactive
same,Potency,[6],0.107 µM (active)
same,Potency,[7],inactive
same,Potency,[8]; [14],inactive
O1[As]2O[As]1O2,Potency,[1],inactive
same,Potency,[2],inactive
same,Potency,[3],inactive
same,Potency,[4],inactive
same,Potency,[9],19.2 µM (active)
same,Potency,[7],inactive
same,Potency,[10],15.2 µM (active)
same,Potency,[11],inactive
same,Potency,[12],inactive
O=C(N[C@H]1CCS[C@H]2CCC[C@@H](C(=O)O)N2C1=O)[C@@H](S)Cc1ccccc1,Potency,[1],inactive
same,Potency,[2],inactive
same,Potency,[3],inactive
same,Potency,[4],inactive
same,Potency,[7],inactive
CO[C@@H]1[C@H](C)OC(O[C@H]2CC(Oc3cc4cc5c(c(O)c4c(O)c3C)C(=O)[C@@H](OC3C[C@@H](OC4C[C@H](OC6C[C@](C)(O)[C@@H](OC(C)=O)[C@H](C)O6)[C@@H](O)[C@H](C)O4)[C@H](O)[C@@H](C)O3)[C@H]([C@@H](OC)C(=O)[C@@H](O)[C@H](C)O)C5)O[C@@H](C)[C@H]2OC(C)=O)C[C@@H]1O (stereo partly specified),Potency,[1],inactive
same,Potency,[2],inactive
same,Potency,[3],inactive
same,Potency,[4],inactive
same,Potency,[9],0.0215 µM (active)
same,Potency,[7],inactive
same,Potency,[10],0.0482 µM (active)
same,Potency,[11],inactive
Cc1ncc(C[n+]2csc(CCOP(=O)(O)OP(=O)(O)O)c2C)c(N)n1,outcome,[1],inactive [at 0.573 µM]
same,outcome,[2],inactive [at 0.573 µM]
same,outcome,[3],inactive [at 0.573 µM]
same,"activity change, negative = cytotoxicity",[4],-14.9% [at 0.573 µM] (inactive)
CCCCN=C(N)NC(=N)N,outcome,[1],inactive [setting not given]
same,outcome,[2],inactive [setting not given]
same,outcome,[3],inactive [setting not given]
same,outcome,[4],inactive [setting not given]
same,outcome,[9],inactive
same,outcome,[7],inactive [setting not given]
same,outcome,[8]; [14],inactive [setting not given]
COc1ccc(NC(=O)c2ccc(C(=N)N(C)C)cc2)c(C(=O)Nc2ccc(Cl)cn2)c1,Potency,[1],inactive
same,Potency,[2],inactive
same,Potency,[3],inactive
same,Potency,[4],inactive
same,Potency,[7],inactive
CC(=O)[O][Al][O]C(C)=O,"activity change, negative = inhibition",[1],-39.3% [at 11.4 µM] (inactive)
same,outcome,[2],inactive [at 11.4 µM]
same,outcome,[3],inactive [at 11.4 µM]
same,"activity change, negative = cytotoxicity",[4],-2.68% [at 11.4 µM] (inactive)
same,outcome,[7],inactive [at 11.3 µM]
CCCCCCCCCCCCCCCC(=O)OC1CCCn2c1nc(C)c(CCN1CCC(c3noc4cc(F)ccc34)CC1)c2=O (stereo unspecified),Potency,[1],inactive
same,Potency,[2],inactive
same,Potency,[3],inactive
same,Potency,[4],inactive
NC(=O)[C@@H]1CC[C@@H]2CN1C(=O)N2OS(=O)(=O)O,Potency,[1],inactive
same,Potency,[2],inactive
same,Potency,[3],inactive
same,Potency,[4],inactive
same,Potency,[7],inactive
CC1(C)[C@@H]2CC[C@@]1(C)[C@H](OC(=O)CSC#N)C2,Potency,[1],inactive
same,Potency,[2],inactive
same,Potency,[3],inactive
same,Potency,[4],inactive
same,Potency,[7],inactive
O=C(O)c1cc(O)c2c(c1)[O][Bi][O]2,"activity change, negative = inhibition",[1],-20% [at 0.573 µM] (inactive)
same,"activity change, negative = cytotoxicity",[2],-1.24% [at 0.573 µM] (inactive)
same,outcome,[3],inactive [at 0.573 µM]
same,outcome,[4],inactive [at 0.573 µM]
FC(F)OC(Cl)C(F)(F)F (stereo unspecified),Potency,[1],inactive
same,Potency,[2],inactive
same,Potency,[3],inactive
same,Potency,[4],inactive
same,Potency,[7],inactive
CC(C)(C)c1ccc(CN2CCN(C(c3ccccc3)c3ccc(Cl)cc3)CC2)cc1 (stereo unspecified),Potency,[1],inactive
same,Potency,[2],inactive
same,Potency,[3],inactive
same,Potency,[4],inactive
same,Potency,[13],inactive
CS(=O)(=O)OCC(O)C(O)COS(C)(=O)=O (stereo unspecified),Potency,[1],inactive
same,Potency,[2],inactive
same,Potency,[3],inactive
same,Potency,[4],inactive
same,Potency,[7],inactive
Cc1cc(Nc2ccccc2C(=O)O)ccc1Cl,Potency,[1],inactive
same,Potency,[2],inactive
same,Potency,[3],inactive
same,Potency,[4],inactive
C=C(C)CNc1ccc(C(C)C(=O)O)cc1 (stereo unspecified),Potency,[1],inactive
same,Potency,[2],inactive
same,Potency,[3],inactive
same,Potency,[4],inactive
same,Potency,[7],inactive
C=C1C[C@@H]2CC[C@@]34C[C@H]5O[C@H]6[C@@H](O3)[C@H]3O[C@H](CC[C@@H]3O[C@H]6[C@H]5O4)CC(=O)C[C@@H]3[C@@H](OC)[C@@H](C[C@H](O)CN)O[C@H]3C[C@H]3O[C@@H](CC[C@@H]1O2)C[C@@H](C)C3=C,Potency,[1],inactive
same,Potency,[2],inactive
same,Potency,[3],inactive
same,Potency,[4],inactive
same,Potency,[9],0.221 µM (active)
same,Potency,[7],inactive
same,"activity change, negative = inhibition",[8]; at 11.3 µM (top of the series),-91.9%
same,"activity change, negative = inhibition",[8]; at 57.1 µM (top of the series),-84.4%
CC1(C)[C@H](C=C(Cl)Cl)[C@@H]1C(=O)OCc1c(F)c(F)cc(F)c1F,Potency,[1],inactive
same,Potency,[2],inactive
same,Potency,[3],inactive
same,Potency,[4],inactive
same,Potency,[5],inactive
same,Potency,[6],12 µM (active)
same,Potency,[7],inactive
same,Potency,[8]; [14],inactive
same,Potency,[11],inactive
same,Potency,[12],inactive
CCOC(=O)COc1ccc2c(C)c(CCN(CC)CC)c(=O)oc2c1,Potency,[1],inactive
same,Potency,[2],inactive
same,Potency,[3],inactive
same,Potency,[4],inactive
same,Potency,[7],inactive
CC[C@H]1CN2CCc3cc(OC)c(OC)cc3C2C[C@@H]1CC1NCCc2cc(OC)c(OC)cc21 (stereo partly specified),Potency,[1],5.62 µM (active)
same,Potency,[2],17.8 µM (active)
same,Potency,[3],5.62 µM (active)
same,Potency,[4],inactive
CCCCC(CC)COC(=O)CC(C(=O)OCC(CC)CCCC)S(=O)(=O)O (stereo unspecified),Potency,[1],inactive
same,Potency,[2],inactive
same,Potency,[3],inactive
same,Potency,[4],inactive
same,Potency,[7],inactive
O=C(OCCN(CCO)CCO)c1ccccc1O,Potency,[1],inactive
same,Potency,[2],inactive
same,Potency,[3],inactive
same,Potency,[4],inactive
NCCNc1ccc(NCCN)c2c1C(=O)c1ccncc1C2=O,Potency,[1],11.2 µM (active)
same,Potency,[2],inactive
same,Potency,[3],inactive
same,Potency,[4],inactive
same,Potency,[9],1.52 µM (active)
same,Potency,[8]; [14],7.94 µM (active)
same,Potency,[10],3.04 µM (active)
